Source: PubChem BioAssay (NCI)
Compounds without any hit were thinned out: in the full panel of roughly 83,000, 20% have a hit.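 Treatment: one concentration, 48 hours, 96-well format. Scoring: percent growth, with anything below 10 considered active.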 The source made the active and inactive calls.

Assays:
Assay in all cases: NCI-60 one-dose screen, 48 h (100 = growth as untreated, 0 = no growth, -100 = all killed)
Details in all cases: 10 µM unless noted
HCT-15 colon = test system: HCT-15 colon
HT29 colon = test system: HT29 colon
SNB-75 CNS = test system: SNB-75 CNS
SNB-19 CNS = test system: SNB-19 CNS
U251 CNS = test system: U251 CNS
PC-3 prostate = test system: PC-3 prostate
SK-MEL-5 melanoma = test system: SK-MEL-5 melanoma
UACC-62 melanoma = test system: UACC-62 melanoma
LOX IMVI melanoma = test system: LOX IMVI melanoma
SK-MEL-28 melanoma = test system: SK-MEL-28 melanoma
SK-MEL-2 melanoma = test system: SK-MEL-2 melanoma
EKVX NSCLC = test system: EKVX NSCLC
SN12C renal = test system: SN12C renal
UO-31 renal = test system: UO-31 renal
TK-10 renal = test system: TK-10 renal
ACHN renal = test system: ACHN renal
CAKI-1 renal = test system: CAKI-1 renal
A498 renal = test system: A498 renal
CCRF-CEM leukemia = test system: CCRF-CEM leukemia
MOLT-4 leukemia = test system: MOLT-4 leukemia

Measured: growth

O=C(OCc1ccc2c(Br)cc(Br)c(O)c2n1)N1CCN(C(=O)c2cc3ccccc3[nH]2)CC1
inactive: HCT-15 colon 19.6% | HT29 colon 59.6% | SNB-75 CNS 40.5% | SNB-19 CNS 31.6% | U251 CNS 12.9% | PC-3 prostate 27.5% | SK-MEL-5 melanoma 35.5% | UACC-62 melanoma 19% | LOX IMVI melanoma 28.7% | SK-MEL-28 melanoma 58.1% | SK-MEL-2 melanoma 44.8% | EKVX NSCLC 29.9% | SN12C renal 31.3% | UO-31 renal 12.8% | TK-10 renal 47.5% | ACHN renal 14.4% | CAKI-1 renal 23% | A498 renal 20.3% | CCRF-CEM leukemia 21.2% | MOLT-4 leukemia 35.5%

CC(C)n1nc(-c2ccc3oc(N)nc3c2)c2c(N)ncnc21
active: HCT-15 colon 0.972% | HT29 colon 4.07% | SNB-75 CNS -51.4% | SNB-19 CNS 0.364% | U251 CNS 1.15% | PC-3 prostate 0.237% | SK-MEL-5 melanoma -40.3% | UACC-62 melanoma -45% | LOX IMVI melanoma -16.4% | SK-MEL-28 melanoma -24% | SK-MEL-2 melanoma -19.5% | EKVX NSCLC -27.2% | SN12C renal 3.13% | UO-31 renal -20.9% | TK-10 renal -30.4% | ACHN renal -14% | CAKI-1 renal 2.4% | A498 renal -50.4% | MOLT-4 leukemia 6.39%
inactive: CCRF-CEM leukemia 11.7%

COc1cc(/C=C/c2cc(/C=C/c3ccc(O)c(OC)c3)n(C(=O)Nc3ccc(C)cc3C)n2)ccc1O
active: HCT-15 colon 3.84% | HT29 colon -38.5% | SNB-75 CNS -30.5% | SNB-19 CNS 2.45% | U251 CNS -12.3% | PC-3 prostate -10.8% | SK-MEL-5 melanoma -83.4% | UACC-62 melanoma -48.5% | LOX IMVI melanoma -29.8% | SK-MEL-28 melanoma 5.57% | SK-MEL-2 melanoma -27.2% | EKVX NSCLC -14.7% | SN12C renal 0.467% | UO-31 renal -38.7% | ACHN renal 5.29% | CAKI-1 renal -36.6% | A498 renal -14.7% | CCRF-CEM leukemia 1.54% | MOLT-4 leukemia -20.7%
inactive: TK-10 renal 15.9%

O=C1/C(=C/c2cccc([N+](=O)[O-])c2)COc2ccc(O)c(O)c21
active: HCT-15 colon -3.34% | HT29 colon -12% | SNB-75 CNS 7.32% | SNB-19 CNS -47.3% | U251 CNS -89% | PC-3 prostate -38.9% | UACC-62 melanoma -83.3% | LOX IMVI melanoma -93.6% | SK-MEL-28 melanoma -48.3% | SK-MEL-2 melanoma -25.4% | SN12C renal -71.3% | UO-31 renal -98.8% | TK-10 renal -48.5% | ACHN renal -98.4% | CAKI-1 renal -67.5% | CCRF-CEM leukemia 0.148% | MOLT-4 leukemia -1.81%
inactive: SK-MEL-5 melanoma 16.7% | EKVX NSCLC 34.7% | A498 renal 99.7%

COc1cc2c(c(OC)c1OC)CCC(c1cccc(C(=O)Nc3ccc([N+](=O)[O-])cc3)c1)O2 (stereo not given)
inactive: HCT-15 colon 54.5% | HT29 colon 64% | SNB-75 CNS 66.7% | SNB-19 CNS 56.7% | U251 CNS 57.7% | PC-3 prostate 27.1% | SK-MEL-5 melanoma 15.4% | UACC-62 melanoma 31.4% | LOX IMVI melanoma 52.9% | SK-MEL-28 melanoma 61.9% | SK-MEL-2 melanoma 43% | EKVX NSCLC 55.4% | SN12C renal 51.1% | UO-31 renal 29.3% | TK-10 renal 57.8% | ACHN renal 40.7% | CAKI-1 renal 50.5% | A498 renal 25.5% | CCRF-CEM leukemia 15.1%
active: MOLT-4 leukemia 4.06%

Clc1nc(N2CCC[N+]3(CC2)CC[N+]2(CCCNCC2)CC3)nc(N2CCC[N+]3(CC2)CC[N+]2(CCCNCC2)CC3)n1 (stereo not given)
inactive: HCT-15 colon 83.2% | HT29 colon 54.9% | SNB-75 CNS 123% | SNB-19 CNS 112% | U251 CNS 91.7% | PC-3 prostate 101% | SK-MEL-5 melanoma 102% | UACC-62 melanoma 96.8% | LOX IMVI melanoma 98% | SK-MEL-28 melanoma 92.2% | SK-MEL-2 melanoma 106% | EKVX NSCLC 108% | SN12C renal 93.7% | UO-31 renal 97.9% | TK-10 renal 133% | ACHN renal 115% | CAKI-1 renal 65.1% | A498 renal 114% | CCRF-CEM leukemia 96.7% | MOLT-4 leukemia 92.3%

CCCCC#Cc1c(I)n(C2OC(CO[Si](C)(C)C(C)(C)C)C3OC(C)(C)OC32)c(=O)[nH]c1=O (stereo not given)
inactive: HCT-15 colon 68.2% | HT29 colon 69.3% | SNB-75 CNS 85.5% | SNB-19 CNS 97.6% | U251 CNS 82.6% | PC-3 prostate 84.4% | SK-MEL-5 melanoma 90.4% | UACC-62 melanoma 81% | LOX IMVI melanoma 19.3% | SK-MEL-28 melanoma 68.9% | SK-MEL-2 melanoma 55.6% | EKVX NSCLC 92.2% | SN12C renal 85.1% | UO-31 renal 56.1% | TK-10 renal 68.9% | ACHN renal 72.5% | CAKI-1 renal 74.4% | A498 renal 99.1%
active: CCRF-CEM leukemia 8.63% | MOLT-4 leukemia 4.72%

O=C(Nc1ccccc1)Nc1ccccc1CNc1nc(Nc2ccc(OCCN3CCCC3)cc2)ncc1Cl
inactive: HCT-15 colon 41.4% | HT29 colon 13.8% | SNB-75 CNS 90% | SNB-19 CNS 70.6% | U251 CNS 38.7% | PC-3 prostate 76.1% | SK-MEL-5 melanoma 57.2% | UACC-62 melanoma 86.1% | SK-MEL-28 melanoma 78.5% | SK-MEL-2 melanoma 49.9% | EKVX NSCLC 85.8% | SN12C renal 57.8% | UO-31 renal 39.6% | TK-10 renal 94.8% | ACHN renal 18.2% | CAKI-1 renal 62.7% | A498 renal 31.5% | CCRF-CEM leukemia 20.4% | MOLT-4 leukemia 37.9%
active: LOX IMVI melanoma -68.3%

Cc1csc(Nc2nc(-c3cccc(Cl)c3)nc(C(Cl)(Cl)Cl)n2)n1
inactive: HCT-15 colon 53.9% | SNB-19 CNS 39.9% | U251 CNS 19.9% | PC-3 prostate 39.7% | SK-MEL-5 melanoma 88.8% | UACC-62 melanoma 74.2% | LOX IMVI melanoma 91.1% | SK-MEL-28 melanoma 39.5% | SK-MEL-2 melanoma 83.7% | SN12C renal 84.1% | UO-31 renal 39.6% | CCRF-CEM leukemia 95.5% | MOLT-4 leukemia 74%
active: HT29 colon 2.7% | SNB-75 CNS 3.48% | EKVX NSCLC 4.21% | TK-10 renal 3.91% | ACHN renal -21.7% | CAKI-1 renal 4.29% | A498 renal -18.6%

COc1nc2ccccc2cc1/C=[N+](\[O-])c1ccccc1
inactive: HCT-15 colon 19% | HT29 colon 70% | SNB-75 CNS 73% | SNB-19 CNS 81.8% | U251 CNS 56% | PC-3 prostate 60.3% | SK-MEL-5 melanoma 73.4% | UACC-62 melanoma 62.8% | LOX IMVI melanoma 40.1% | SK-MEL-28 melanoma 101% | SK-MEL-2 melanoma 87.8% | EKVX NSCLC 87% | SN12C renal 59.1% | UO-31 renal 43.9% | TK-10 renal 79.6% | ACHN renal 86.1% | CAKI-1 renal 79.8% | A498 renal 90.3% | CCRF-CEM leukemia 13.1% | MOLT-4 leukemia 29.5%

Cc1nc2sc(C(=O)Nc3ccccc3)c(N)c2cc1C(O)c1ccccc1 (stereo not given)
inactive: HT29 colon 11.9% | SNB-75 CNS 36.9% | SNB-19 CNS 23.5% | U251 CNS 16.9% | PC-3 prostate 21.6% | UACC-62 melanoma 34.6% | LOX IMVI melanoma 26.9% | SK-MEL-28 melanoma 65.7% | SK-MEL-2 melanoma 54.8% | EKVX NSCLC 51.5% | SN12C renal 25.4% | UO-31 renal 45.7% | TK-10 renal 59.3% | ACHN renal 34.4% | CAKI-1 renal 24.8% | MOLT-4 leukemia 15.1%
active: HCT-15 colon 9.11% | SK-MEL-5 melanoma 4.19% | A498 renal -8.48% | CCRF-CEM leukemia 6.36%

C=C(CNCCc1ccc(O)cc1)[C@@H]1CC[C@]2(CO)CC[C@]3(C)[C@H](CC[C@@H]4[C@@]5(C)CCC(N)C(C)(C)[C@@H]5CC[C@]43C)[C@@H]12 (stereo not given in full)
active: HCT-15 colon -79.3% | HT29 colon -49.9% | SNB-75 CNS -97.8% | SNB-19 CNS -86.1% | U251 CNS -84.4% | PC-3 prostate -75.3% | SK-MEL-5 melanoma -95.2% | UACC-62 melanoma -86.7% | LOX IMVI melanoma -86.7% | SK-MEL-28 melanoma -90.5% | SK-MEL-2 melanoma -81.4% | EKVX NSCLC -62.8% | SN12C renal -81.7% | UO-31 renal -98.9% | TK-10 renal -84.5% | ACHN renal -71.9% | CAKI-1 renal -81.8% | CCRF-CEM leukemia -26.8% | MOLT-4 leukemia -32.4%
inactive: A498 renal 64.5%

COc1cc2nc3cc([N+](=O)[O-])ccc3c(NCCCNCCO)c2cc1OC
inactive: HCT-15 colon 41.2% | UO-31 renal 48.9% | CAKI-1 renal 55.5%
active: HT29 colon 1.17% | SNB-75 CNS -74.2% | SNB-19 CNS -19% | U251 CNS -45.5% | PC-3 prostate -66.8% | SK-MEL-5 melanoma -93.9% | UACC-62 melanoma -65.2% | LOX IMVI melanoma -63.7% | SK-MEL-28 melanoma -53.1% | SK-MEL-2 melanoma -44.3% | EKVX NSCLC 7.46% | SN12C renal -33.3% | TK-10 renal -4.55% | ACHN renal 2.87% | A498 renal -80.2% | CCRF-CEM leukemia 0.0749% | MOLT-4 leukemia 2.59%

C#CCOc1cc(/C=N/Nc2nc(-c3ccc(OC)cc3)cs2)ccc1O
inactive: HCT-15 colon 83.1% | HT29 colon 92.6% | SNB-75 CNS 95.5% | SNB-19 CNS 91.9% | U251 CNS 83.8% | PC-3 prostate 82.2% | SK-MEL-5 melanoma 63.7% | UACC-62 melanoma 70.8% | LOX IMVI melanoma 90.9% | SK-MEL-28 melanoma 97.8% | SK-MEL-2 melanoma 93.3% | EKVX NSCLC 67.8% | SN12C renal 86.8% | UO-31 renal 72.6% | TK-10 renal 94.2% | ACHN renal 90.8% | CAKI-1 renal 77.6% | A498 renal 82.4% | CCRF-CEM leukemia 82.2% | MOLT-4 leukemia 87.3%

CN1CCN(Cc2ccc(NC(=O)c3cncc(C#Cc4c(N)ncc5cc(F)ccc45)c3)cc2C(F)(F)F)CC1
active: HCT-15 colon -91.7% | HT29 colon -74.8% | SNB-19 CNS -94.9% | U251 CNS -97.5% | SK-MEL-5 melanoma -52.7% | LOX IMVI melanoma -81.4% | SK-MEL-28 melanoma -41.9% | SK-MEL-2 melanoma -2.97% | CCRF-CEM leukemia -13.6% | MOLT-4 leukemia -59.6%
inactive: SNB-75 CNS 45.1% | PC-3 prostate 37.9% | UACC-62 melanoma 29.4% | EKVX NSCLC 69.6% | SN12C renal 41.7% | UO-31 renal 14.6% | TK-10 renal 67.4% | ACHN renal 40.4% | CAKI-1 renal 62% | A498 renal 73.6%
